# Shown are actives, neighbours in structure and some others; about 10% of the full set was active somewhere.
# G9a block: qHTS Assay for Inhibitors of Histone Lysine Methyltransferase G9a | Histone-lysine N-methyltransferase EHMT2 (Homo sapiens), Q96KQ7 | G9a H3K9 monomethylation, AlphaScreen, 2 h | Potency, µM (highest dose often 102 µM), for the others: at the top dose activity, negative = inhibition, hits mostly inhibitors | actives 8.8% (n = 350,000) | AID 504332, 2011; also: potency is read from the fitted curve at half-maximal effect; nearly all actives have a fitted effect of over 75% in size
# Target sequence (Q96KQ7 913-1193 limits assumed): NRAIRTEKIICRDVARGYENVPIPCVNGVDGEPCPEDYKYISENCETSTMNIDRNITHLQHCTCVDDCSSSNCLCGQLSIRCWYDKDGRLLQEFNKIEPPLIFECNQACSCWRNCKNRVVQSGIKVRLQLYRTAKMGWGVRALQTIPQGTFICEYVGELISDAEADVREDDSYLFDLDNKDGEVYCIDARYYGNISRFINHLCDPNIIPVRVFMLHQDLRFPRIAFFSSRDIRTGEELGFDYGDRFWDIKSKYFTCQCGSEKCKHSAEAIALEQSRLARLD
#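 Chemiluminescent proximity detection of H3K9 monomethylation, read after 10 min bead incubation in the dark. Reaction: 20 nM G9a, 500 nM biotin-H3K9 peptide, 20 uM SAM cofactor, 2 h, room temperature, following 15 min enzyme-compound preincubation.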
# PLK1 PBD block: qHTS for Inhibitors of PLK1-PDB (polo-like kinase 1 - polo-box domain): Primary Screen | Plk1 PBD binding of FITC phosphopeptide, fluorescence polarization | Potency, µM, without a hit: max response, negative = inhibition, actives largely listed as inhibitors | actives 2.8% (n = 360,000); also: potency is read from the fitted curve at half-maximal effect; series mostly up to about 57 µM; nearly all actives have a fitted effect of over 65% in size
# CCT modulator: High-Throughput Screening for Modulators of Cytosolic Chaperonin Activity. activity change, % (test concentration not listed), hits read low. actives 0.3% (n = 360,000). AID 651819, 2012. purified chaperonin ATPase assay, HTRF ADP detection, 30 min; in the data active = activity change below about -30%
#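 ATPase activity: ADP formed was measured by HTRF Transcreener (665/615 nm ratio) after 30 min at 37 deg C with 10 uM ATP. Compounds screened at one 76 uM concentration against 40 or 20 nM TRiC in Tris pH 7.4/KCl/MgCl2/DTT buffer.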
# Mm-Cpn inhibitor: Inhibitors of TCP-1 ring complex (TRiC) of Methanococcus maripaludis (MmCpn): qHTS | purified Mm-Cpn ATPase, ADP Transcreener TR-FRET | Chaperonin Mm-Cpn (Methanococcus maripaludis) | AID 504842, 2011 | actives 0.031% (n = 330,000) | Potency, µM (series often up to 76.9 µM), without a hit: at the top dose activity, negative = inhibition, most hits filed as inhibitors; also: potency is read from the fitted curve at half-maximal effect; nearly all actives have a fitted effect of over 80% in size
#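 ATP (10 uM final) was added to archaeal chaperonin (25 nM final) after 10 min exposure to test compound at 37°C; after 30 min further incubation, ADP was detected by competitive TR-FRET.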
# VDR inh: Inhibitors of the vitamin D receptor (VDR): qHTS; Vitamin D3 receptor (Homo sapiens), P11473; VDR-SRC2-3 peptide fluorescence polarization, 2 h; Potency, µM, without a hit: max response, negative = inhibition, most hits filed as inhibitors; actives 0.93% (n = 400,000); AID 504847, 2011; also: potency is read from the fitted curve at half-maximal effect
# Target sequence (P11473 whole entry, looked up): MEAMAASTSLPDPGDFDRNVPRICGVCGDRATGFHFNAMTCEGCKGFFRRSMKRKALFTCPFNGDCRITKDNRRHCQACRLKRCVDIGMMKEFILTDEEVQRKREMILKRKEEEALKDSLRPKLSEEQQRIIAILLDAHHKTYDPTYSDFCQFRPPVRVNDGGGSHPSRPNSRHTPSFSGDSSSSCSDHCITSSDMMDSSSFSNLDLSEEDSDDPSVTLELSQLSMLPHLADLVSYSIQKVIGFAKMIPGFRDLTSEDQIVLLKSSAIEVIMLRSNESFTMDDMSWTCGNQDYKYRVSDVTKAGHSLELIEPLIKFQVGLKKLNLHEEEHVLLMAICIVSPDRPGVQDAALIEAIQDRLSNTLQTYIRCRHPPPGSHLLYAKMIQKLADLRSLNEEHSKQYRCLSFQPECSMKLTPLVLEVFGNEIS
#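 Two reagent solutions held at 4 deg C in the dark were dispensed, compounds pinned at 23 nl, and the mixture incubated 2 h at room temperature. Read-out: fluorescence polarization of VDR–SRC2-3 peptide binding.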
# Sfp inh: qHTS Assay for Inhibitors of Bacillus subtilis Sfp phosphopantetheinyl transferase (PPTase). 4'-phosphopantetheinyl transferase ffp (Bacillus subtilis), Q9F4F7. Biochemical Sfp PPTase activity, qHTS. Potency, µM, inactives show largest response in the series, negative = inhibition, most hits filed as inhibitors. actives 3.5% (n = 310,000);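 also: the enzyme is Sfp with the accession as filed and its product quenches rhodamine fluorescence; potency is read from the fitted curve at half-maximal effect; 0% = enzyme reaction without inhibitor and -100% = no enzyme wells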
#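 Sfp 15 nM + cpd, 15 min RT; start w/ rhodamine-CoA 5 uM, BHQ-2-YbbR 12.5 uM (final); 50 mM Hepes pH 7.6, 10 mM MgCl2, 0.01% NP-40, 0.01% BSA; read 525/598 nm at 0 and 30 min.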
# The depositor's hits bear a star; ? = inconclusive; nt = no result shown; [ ] = remark or other dose. Unless noted, calls follow the shape of the dose curve; as a rule, active = well fitted curve in the direction sought with a large enough effect; inconclusive = small, poorly fitted or top-dose-only effect, or another doubt; inactive = no such curve, though single readings can be large; an effect the other way counts as inactive or inconclusive. Unless noted, % is scaled to controls: 0 for no effect and ±100 for the full control effect.
SMILES,G9a block,PLK1 PBD block,CCT modulator,Mm-Cpn inhibitor,VDR inh,Sfp inh
O=C(CCc1ccccc1)NNC(=S)NC(=O)c1ccc(Cl)cc1,1.58µM*,-26.8%,-1.7,-1.1%,-6.5%,50.1µM*
O=C1/C(=C/c2cccc(O)c2)SC(=S)N1CC1CCCO1 (configuration not stated),-4.9%[12.7 µM],?,-0.1,?,-9.0%,12.6%
Cc1ccc(CNC(=O)c2nn(C)c3c2CS(=O)(=O)c2ccccc2-3)cc1,14.3%,29.9µM*,-2.9,1.5%,-26.2%,10.2%
Cc1c(C(=O)Nc2cccc(C(F)(F)F)c2)oc2ccc(S(=O)(=O)N3CCC4(CC3)OCCO4)cc12,-5.6%[59 µM],nt,nt,nt,0.4%,nt
Cc1nc(NC2CCCCC2)c2nc(-c3ccccc3)n(CCN(C)C)c2n1,nt,nt,nt,nt,nt,7.8%
CC(C)CCNC(=O)C1CCN(S(=O)(=O)c2cccc3nsnc23)CC1,-15.9%[59 µM],nt,nt,nt,?,nt
Nc1nnc(SCc2ccc(F)cc2)s1,3.7%[59 µM],-11.6%,-0.7,nt,-12.2%,16.0%
CCOc1ccc(N(C(=O)c2ccc(OC)cc2)S(=O)(=O)c2ccc3c(c2)n(C)c(=O)n3C)cc1,-39.6%[59 µM],nt,nt,nt,3.5%,nt
C/C(=N\NC(=O)C1=NNC(=O)C1C)c1cccs1 (configuration not stated),44.7µM*,-1.0%,-0.6,-5.0%,9.8%,-27.5%
Cc1noc(/C=C/c2ccco2)c1S(=O)(=O)N1CCC(C(=O)N2CCc3ccccc3C2)CC1,?,-6.8%,-0.2,-16.2%,20.2%,56.2µM*
COC(=O)c1n[nH]n(-c2ccccc2)c1=O,15.5%[59 µM],nt,nt,nt,-7.6%,nt
O=C(CCC1N=C2c3ccccc3N=C(SCC(=O)NCc3ccco3)N2C1=O)NCc1ccco1 (configuration not stated),-7.3%[59 µM],?,-1.2,2.2%,-8.1%,-13.1%
COc1ccc(Nc2nc3ccccc3c(=O)[nH]2)cc1,79.4µM*,23.8µM*,-2.9,-0.5%,?,16.4%
CC1=NNC(=O)C1CC(=O)N/N=C/C(Br)=C/c1ccccc1 (configuration not stated),-2.0%,-6.4%,-4.3,-1.8%,-22.0%,-16.1%
O=C(/C=C/c1ccccc1)C1=C(O)C(=O)N(CCO)C1c1ccccc1[N+](=O)[O-] (configuration not stated),44.7µM*,-9.9%,-4.7,-7.3%,-10.6%,?
Cc1ccc(N2CCN(C(=O)c3c(C)oc4ncnc(N5CCCCC5)c34)CC2)c(C)c1,-27.9%[59 µM],nt,nt,nt,8.4%,nt
CCN(C(=O)CSc1nnc(-c2cc3occc3n2C)n1-c1ccccc1C)c1ccccc1,-16.8%[59 µM],nt,nt,nt,12.6%,nt
O=C(CN1CCOCCOCCN(CC(=O)Nc2ccccc2)CCOCC1)Nc1ccccc1,31.6µM*,-11.1%,-3.3,-0.1%,5.5%,2.1%
COc1ccc(C2C(C#N)=C(N)Oc3c2sc2nc(C)cc(C)c32)cc1 (configuration not stated),11.2µM*,-13.8%,-3.5,-0.9%,-6.3%,9.2%
Cc1ccc(-n2nc3c(=O)n(C(C)C(=O)NCc4ccc(OC(C)C)cc4)nc(C)c3c2C)cc1 (configuration not stated),-8.9%[59 µM],nt,nt,nt,-3.1%,nt
CCCOc1cccc(C(=O)Nc2ccc(-c3cc4ccccc4oc3=O)c(C)c2)c1,-24.4%[59 µM],nt,nt,nt,3.3%,nt
Cc1c(Cl)cccc1NC(=O)CC(c1cccs1)N1Cc2ccccc2C1=O (configuration not stated),-16.7%[59 µM],nt,nt,nt,3.1%,nt
COc1ccc(-c2csc(Nc3cc(C)ccn3)n2)cc1OC,39.8µM*,-8.2%,-2.1,-9.1%,9.3%,-28.1%
CCn1c(CNC(=O)c2ccc(OC)cc2)nnc1SCC(=O)Nc1ccccc1,-2.1%[59 µM],nt,nt,nt,-4.7%,nt
O=C(c1ccc(-c2cccc(C(F)(F)F)c2)o1)N1CCN(c2ccccc2)CC1,3.55µM*,-6.4%,-5.5,1.2%,-4.9%,nt
SMILES,G9a block,PLK1 PBD block,CCT modulator,Mm-Cpn inhibitor,VDR inh,Sfp inh
COc1ccc(CN2CCN(Cc3cccc(Oc4ccccc4)c3)CC2)c(OC)c1OC,44.7µM*,2.0%,2.4,-1.5%,-15.8%,?
Cc1ccc(OCC(=O)NCC2(N3CCN(C)CC3)CCCCC2)cc1,5.7%[59 µM],nt,nt,nt,4.6%,nt
CCOC(=O)/C=C/[C@H]1CCc2cccc(Cl)c2O1,30.6%[2.33 µM],21.2µM*,-3.6,-1.5%,-25.3%,nt
Cc1ccc(S(=O)(=O)c2nnn(-c3ccc(F)c(Cl)c3)c2N)cc1,4.5%[59 µM],nt,nt,nt,10.6%,nt
Cc1cc(C)c(N=C2CCCN2Cc2ccccc2)c(C#N)c1,13.9%[59 µM],-6.4%,1.1,0.2%,-0.1%,8.7%
COc1cc2c(-c3ccccc3Cl)nc3c(c(C)nn3-c3ccccc3)c2cc1OC,46.5%[59 µM],nt,nt,nt,-15.3%,nt
CCCn1c(-c2ccc(F)cc2)nc2c(NC3CC4CCC(C3)N4C)nc(C)nc21 (configuration not stated),nt,nt,nt,nt,nt,14.1%
COCCN(C(=O)CC1C(=O)NCCN1Cc1ccc(-c2ccccc2)cc1)C(C)C (configuration not stated),50.1µM*,-21.9%,0.8,-4.2%,-6.8%,-4.4%
O=C(c1ccc(CS(=O)Cc2ccc(Cl)cc2)o1)N1CCN(c2ccccn2)CC1 (configuration not stated),-7.0%,-3.2%,0.8,-0.3%,14.1%,5.3%
CCC(c1nnnn1Cc1ccco1)N(CCc1ccccc1)Cc1cc2cc(C)ccc2[nH]c1=O (configuration not stated),39.8µM*,-3.4%,0.9,-6.3%,25.7%,17.8µM*
Nc1nc2ccccc2[nH]1,-2.7%,-2.5%,-2.4,0.6%,-7.4%,4.5%
CC(C)[C@H](NC(=O)C1CC(=O)N(c2ccc(F)cc2)C1)C(=O)N1CCCCC1 (some centres not stated),46.6%,3.36µM*,2.5,2.4%,?,6.7%
CCc1nn(CC(=O)NCc2ccc(OC)c(OC)c2)c(=O)c2cc3sc(C)cc3n12,-1.3%[59 µM],nt,nt,nt,15.9%,nt
Cc1ccc(C)c(N2CCN(C(=O)C3CCN(S(=O)(=O)c4cn(C)cn4)CC3)CC2)c1,7.4%[59 µM],nt,nt,nt,-2.9%,nt
COC(=O)c1ccc(OCC2c3cc(OC)c(OC)cc3CCN2C(=O)c2ccco2)cc1 (configuration not stated),50.1µM*,-8.1%,-1.2,0.6%,21.1%,6.1%
C=CCOc1ccccc1C1C2=C(CC(C)(C)CC2=O)Nc2c1c(=O)n(C)c(=O)n2C (configuration not stated),-10.3%[2.33 µM],-10.6%,-1.6,-11.2%,-9.3%,8.4%
COc1ccc(OC)c(S(=O)(=O)Nc2cc(C(=O)O)ccc2N2CC3CC(C2)c2cccc(=O)n2C3)c1 (configuration not stated),?,-23.1%,-6.6,-0.2%,13.7%,24.5%
